{"source": "PubChem BioAssay"}
{"tested_on": "Inhibin beta A chain (activin A)", "experiment": "INHBA (activin A) binders on microarrays, primary screen, biochemical, small-molecule microarray, 635 nm fluorescence scan (AID 1107);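 note: mouse activin A protein probed at 4.33 µg/mL on printed slides; score merges bound-protein fluorescence near 667 nm with spot signal-to-noise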", "settings": "small-molecule microarray binding, higher = more signal"}
{"compound": "C[C@@H]1NC(=O)[C@@]23C(=O)N[C@@H](Cc4ccccc4)C2[C@H](C)[C@@]2(C)O[C@H]2C3/C=C/C/C=C\\CNC(=O)[C@@H]2CCCN2C1=O", "note": "(some centres not stated)", "composite z-score": 1.35}
{"compound": "COC(=O)[C@@]1(Cc2ccccc2)[C@H]2c3cc(C(=O)N(C)C)n(Cc4c(CO)[nH]cc(C)c4=O)c3C[C@H]2CN1C(=O)c1ccccc1", "composite z-score": 1.1}
{"compound": "COC(=O)CCCCCCC(=O)Nc1ccc(NC(=O)CCCC[P+](c2ccccc2)(c2ccccc2)c2ccccc2)cc1", "composite z-score": 0.59}
{"tested_on": "Human papillomavirus type 1a protein E7 (residues 44-93)", "experiment": "HPV1a E7 fragment binders on microarrays, primary screen, biochemical, small-molecule microarray, residues 44-93, 635 nm fluorescence (AID 1108);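 note: E7 fragment applied at 1 µg/mL in TBST for 1 h at 4 C; score combines spot fluorescence with its signal to noise ratio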", "settings": "small-molecule microarray binding, fluorescence 635 nm; higher = more signal"}
{"compound": "COc1ccc([Si](C)(C)[C@@H]2[C@@H](CC(=O)N3Cc4ccccc4C[C@H]3CO)O[C@]3(C(=O)N(C)c4ccccc43)[C@H]2C)cc1", "composite z-score": 0.215}
{"compound": "O=C(N1CCCCC1)[C@@]1(CCS(=O)(=O)c2ccccc2)COC(c2ccc(OCCCO)cc2)=N1", "composite z-score": 0.517}
{"compound": "O=C1NC(=O)C2C1C=CC(C(O)CCc1ccccc1)N2Nc1ccc(Cl)cc1Cl", "note": "(configuration not stated)", "composite z-score": -0.72}
{"compound": "C=CCC(OC(C)=O)[C@@H]1[C@@H](N(Cc2cc3ccccc3o2)C(=O)c2ccc(-c3ccccc3)cc2)c2cc(OCCCO)ccc2N1C(=O)c1ccc2ccccc2c1", "note": "(some centres not stated)", "composite z-score": 0.143}
{"compound": "CCOC(=O)C[C@H]1[C@H](OC(=O)Cc2ccc3c(c2)OCO3)[C@@H](NC(=O)Cc2ccc(OC)cc2)c2cc(OCCCO)ccc2N1C(=O)c1ccc2ccccc2n1", "composite z-score": 0.189}
{"compound": "COC(=O)c1c2oc(c1C(=O)OC)C(=O)N(Cc1ccccc1)Cc1cn(nn1)C[C@H](Cc1ccccc1)NC(=O)N[C@H](CO)CC2", "composite z-score": 0.196}
{"compound": "NC(N)=NCCCn1cc(CNC(=O)[C@@H](N)Cc2ccccc2)nn1", "composite z-score": -0.15}
{"compound": "NC(=O)N1C(=O)C2C(C1=O)C1C=C(CCCO)C2C(c2cccs2)N1Cc1cccc(OC(F)(F)F)c1", "note": "(configuration not stated)", "composite z-score": 0.72}
{"compound": "CCOC(=O)C[C@H]1[C@H](OC(=O)c2cc3ccccc3oc2=O)[C@@H](NC(=O)Cc2ccc(OC)cc2)c2cc(OCCCO)ccc2N1C(=O)c1ccc2ccccc2n1", "composite z-score": 0.178}
{"compound": "COCCOC(=O)N1C(=O)[C@@]2(c3cc(C#CC4=CCCCC4)ccc31)[C@H](c1ccc(OCCO)cc1)N1[C@H](c3ccccc3)[C@H](c3ccccc3)OC(=O)[C@H]1[C@@H]2C(=O)NC[C@H](O)c1ccccc1", "composite z-score": 1.33}
{"compound": "COC(=O)c1nc2oc1CC[C@@H](CO)NC(=O)N(C)Cc1cnnn1C[C@H](Cc1ccccc1)NC2=O", "composite z-score": -0.367}
{"compound": "CN1C(=O)C2C=CC(C(O)COCc3ccccc3)N(N(c3ccccc3)c3ccccc3)C2C1=O", "note": "(configuration not stated)", "composite z-score": 1.31}
{"compound": "COc1cc2c(cc1O)C(C)N(Cc1ccc([N+](=O)[O-])o1)CC2", "note": "(configuration not stated)", "composite z-score": 1.28}
{"compound": "C=CCOC(=O)[C@H]1[C@@H]2C(=O)O[C@@H](c3ccccc3)[C@@H](c3ccccc3)N2[C@@H](c2ccc(OCCOC(=O)[C@@H]3C[C@@H]4C(=O)N[C@@H](CCCCN(C)C)C(=O)N4[C@@H]3c3ccc(O)cc3)cc2)[C@]12C(=O)Nc1ccccc12", "composite z-score": -0.541}
{"compound": "CCOC(=O)C1=C[C@@H](c2ccccc2)N(S(=O)(=O)c2ccc(C)cc2)[C@H]1c1ccccc1Cl", "composite z-score": 1.32}
{"compound": "C[N+](C)(C)CCCCCCNC(=O)[C@H]1C[C@H]2C(=O)NCC(=O)N2[C@H]1c1ccc(O)cc1", "composite z-score": 1.34}
{"compound": "COc1cc(CO)cc(I)c1O[C@H]1C=C(C(=O)NCCO)C[C@@H](NCc2ccc(F)cc2)[C@@H]1O", "composite z-score": -1.08}
{"compound": "COC1OC[C@]2(C)[C@H]3C4=C(CN2C(=O)OC(C)(C)C)[C@H](C)C(CO)C(CO)C4CC[C@@H]13", "note": "(some centres not stated)", "composite z-score": 1.22}
{"compound": "O=C1O[C@H](c2ccccc2)[C@H](c2ccccc2)N2[C@H]1[C@@H](C(=O)Nc1nc3ccccc3s1)[C@]1(C(=O)Nc3ccc(C#CCCO)cc31)[C@H]2c1ccc(O)cc1", "composite z-score": 1.4}
{"compound": "C=CCC(OC(C)=O)[C@@H]1[C@@H](N(Cc2cc3ccccc3o2)C(=O)Cc2ccc(F)cc2)c2cc(OCCCO)ccc2N1C(=O)c1ccc2ccccc2c1", "note": "(some centres not stated)", "composite z-score": -0.722}
{"compound": "OCCCC1=CC(c2ccc(CN3CCCC3)cc2)N(Cc2sc3ccccc3c2Cl)CC1", "note": "(configuration not stated)", "composite z-score": 1.32}
{"compound": "O=C1O[C@H](c2ccccc2)[C@H](c2ccccc2)N2[C@H]1[C@@H](C(=O)N1CCN(c3ncccn3)CC1)[C@]1(C(=O)Nc3ccc(C#CC4(O)CCCCCC4)cc31)[C@H]2c1ccc(OCCO)cc1", "composite z-score": 1.44}
{"compound": "O=C1C2C=CC(C(O)c3ccc(Br)cc3)N(Nc3ccccc3F)C2C(=O)N1c1ccccc1", "note": "(configuration not stated)", "composite z-score": 0.861}
{"compound": "COCCOC(=O)N1C(=O)[C@@]2(c3cc(C#CCC(C(=O)OC)C(=O)OC)ccc31)[C@H](C(=O)N1CCc3cc(OC)c(OC)cc3C1)[C@H]1C(=O)O[C@H](c3ccccc3)[C@H](c3ccccc3)N1[C@@H]2c1ccc(OCCO)cc1", "composite z-score": 1.39}
